Inconclusive results are not listed. Active and inactive are the calls of the source. Calls come from the whole dose curve; as a rule, active = well fitted curve in the direction sought with a large enough effect; inconclusive = small, poorly fitted or top-dose-only effect, or another doubt; inactive = no such curve, though single readings can be large; an effect the other way counts as inactive or inconclusive.
Legend:
[1] = target: Cellular tumor antigen p53 (Homo sapiens) (UniProt P04637); assay: Primary qHTS for small molecule compounds that upregulate eGFP-tagged delta133p53alpha (in N-terminal) cells. (AID 2060322); settings: NCI-H358 eGFP-delta133p53alpha fluorescence, 24 h; activation: stronger effect = higher value; note: nearly all actives have a fitted effect of over 75% in size;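 for activation: cells pre-induced with doxycycline then dosed without doxycycline; series mostly up to about 56 µM; 0% = DMSO vehicle and 100% = reference activator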
Sequence of Cellular tumor antigen p53 (Homo sapiens) (P04637 whole entry, looked up): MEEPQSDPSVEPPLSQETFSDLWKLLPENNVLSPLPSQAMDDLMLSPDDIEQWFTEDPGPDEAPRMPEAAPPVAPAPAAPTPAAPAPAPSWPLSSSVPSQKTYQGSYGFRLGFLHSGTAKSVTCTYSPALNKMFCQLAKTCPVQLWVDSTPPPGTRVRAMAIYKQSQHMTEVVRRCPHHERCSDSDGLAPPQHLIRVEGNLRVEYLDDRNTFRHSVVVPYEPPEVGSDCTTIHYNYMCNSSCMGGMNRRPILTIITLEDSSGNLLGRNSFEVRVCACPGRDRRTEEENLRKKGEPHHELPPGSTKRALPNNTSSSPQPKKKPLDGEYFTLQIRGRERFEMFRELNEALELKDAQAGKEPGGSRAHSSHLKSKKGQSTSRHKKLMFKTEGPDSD
Method in brief: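 NCI-H358 cells pre-induced 24 h with 10 ng/ml doxycycline for eGFP-delta133p53alpha, plated dox-free and exposed 24 h at 37C to titrated compounds. Fixed, Hoechst-stained; gated GFP peak intensity by laser scanning cytometry, normalized to DMSO (0%) and 57.5 uM 5-azacytidine (100%).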

[2] = BET inhibitor-based combinations targeting novel dependencies in MECOM-rearranged (r) AML: SET-2 cell line (AID 2202231); settings: SET-2 AML cells viability, CellTiter-Glo luminescence, 48 h; viability: stronger effect = lower value, concentration not given here; note: nearly all actives have a fitted effect of over 35% in size;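 for viability: plate controls were DMSO treated cells for no effect and wells without cells for full effect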
Method in brief: (§1)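 Cells were plated at 500 per well and exposed to an 11-point dose series of each drug for 48 hr. Viability was measured by CellTiter-Glo luminescence, normalized to DMSO and empty-well controls, and summarized as AUC and per-cell-line Z-AUC.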

[3] = BET inhibitor-based combinations targeting novel dependencies in MECOM-rearranged (r) AML: OCI-AML3 cell line (AID 2202232); settings: Potency: OCI-AML3 viability; note: nearly all actives have a fitted effect of over 35% in size
Method in brief: as §1

[4] = BET inhibitor-based combinations targeting novel dependencies in MECOM-rearranged (r) AML: MV-4-11 cell line (AID 2202233); note: nearly all actives have a fitted effect of over 45% in size
Method in brief: (§2)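 Activity is given as area under the curve and as Z-AUC, mean-centred within each cell line. It comes from 11-point dose curves normalized to DMSO and empty wells. CellTiter-Glo luminescence was read after 48 hr drug exposure of 500 cells/well.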

[5] = BET inhibitor-based combinations targeting novel dependencies in MECOM-rearranged (r) AML: HNT-34 cell line (AID 2202234); note: nearly all actives have a fitted effect of over 35% in size
Method in brief: as §2

[6] = BET inhibitor-based combinations targeting novel dependencies in MECOM-rearranged (r) AML: UCSD-AML1 cell line (AID 2202235); note: nearly all actives have a fitted effect of over 40% in size
Method in brief: as §2

[7] = BET inhibitor-based combinations targeting novel dependencies in MECOM-rearranged (r) AML: AML-191 cell line (AID 2202236; note: nearly all actives have a fitted effect of over 35% in size)
Method in brief: as §1

[8] = BET inhibitor-based combinations targeting novel dependencies in MECOM-rearranged (r) AML: AML-194 cell line (AID 2202237; note: nearly all actives have a fitted effect of over 40% in size)
Method in brief: as §1
Potency is the fitted concentration of half-maximal effect.

Nc1nc(Cl)nc2c1ncn2[C@@H]1O[C@H](CO)[C@@H](O)[C@@H]1F
inactive: activation [1] -10.7%
active: Potency [2] 0.263 µM | Potency [3] 0.148 µM | Potency [4] 0.209 µM | Potency [5] 0.166 µM | Potency [6] 0.0263 µM | Potency [7] 0.0742 µM

c1ccc2c(-c3cnn4cc(-c5ccc(N6CCNCC6)cc5)cnc34)ccnc2c1
active: Potency [2] 3.32 µM | Potency [3] 2.95 µM | Potency [4] 0.934 µM | Potency [5] 4.68 µM | Potency [6] 2.95 µM | Potency [7] 2.63 µM | Potency [8] 2.63 µM
inactive: activation [1] 75.9%

CN(c1ncccc1CNc1nc(Nc2ccc3c(c2)CC(=O)N3)ncc1C(F)(F)F)S(C)(=O)=O
active: Potency [1] 24.3 µM | Potency [2] 6.61 µM | Potency [3] 6.61 µM | Potency [4] 0.833 µM | Potency [5] 5.25 µM | Potency [6] 5.9 µM | Potency [7] 4.68 µM

Cc1cc(NC(=O)Nc2ccc(N(C)C)cc2)c2cc(F)cc(F)c2n1
inactive: activation [1] -0.105% | viability [2] 94.3%
active: Potency [3] 8.11 µM

O=C1C[C@@H](c2ccc(O)cc2)Oc2cc(O)cc(O)c21
inactive: activation [1] -17.7% | viability [2] 109% | Potency [3] | Potency [4] | Potency [5] | Potency [6] | Potency [7]

O=c1ccn([C@@H]2O[C@H](CO)[C@H](O)[C@@H]2F)c(=O)[nH]1
inactive: activation [1] -22.6% | viability [2] 107% | Potency [3] | Potency [4] | Potency [5] | Potency [6]

CC(C(=O)O)c1ccc(-c2ccccc2)c(F)c1 (stereo unspecified)
inactive: activation [1] 3.78% | viability [2] 111% | Potency [3] | Potency [4] | Potency [5] | Potency [6] | Potency [7] | Potency [8]

Reference: PubChem BioAssay (NCATS)
